# Results reported in ChEMBL document CHEMBL1961873, “Compounds: GSK PKIS; Assays: Nanosyn kinase panel” (2012).
# Experiments:
# [1] = molecular target: Sphingosine kinase 1 (Homo sapiens) (UniProt Q9NYA1); conditions: at 1 µM;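 also: mean SPHK1 inhibition value reported from the GSK PKIS kinase panel screen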
# [2] = molecular target: T1, Sphingosine kinase 2 (Homo sapiens) (UniProt Q9NRA0); conditions: at 0.1 µM
# T1 sequence (whole entry): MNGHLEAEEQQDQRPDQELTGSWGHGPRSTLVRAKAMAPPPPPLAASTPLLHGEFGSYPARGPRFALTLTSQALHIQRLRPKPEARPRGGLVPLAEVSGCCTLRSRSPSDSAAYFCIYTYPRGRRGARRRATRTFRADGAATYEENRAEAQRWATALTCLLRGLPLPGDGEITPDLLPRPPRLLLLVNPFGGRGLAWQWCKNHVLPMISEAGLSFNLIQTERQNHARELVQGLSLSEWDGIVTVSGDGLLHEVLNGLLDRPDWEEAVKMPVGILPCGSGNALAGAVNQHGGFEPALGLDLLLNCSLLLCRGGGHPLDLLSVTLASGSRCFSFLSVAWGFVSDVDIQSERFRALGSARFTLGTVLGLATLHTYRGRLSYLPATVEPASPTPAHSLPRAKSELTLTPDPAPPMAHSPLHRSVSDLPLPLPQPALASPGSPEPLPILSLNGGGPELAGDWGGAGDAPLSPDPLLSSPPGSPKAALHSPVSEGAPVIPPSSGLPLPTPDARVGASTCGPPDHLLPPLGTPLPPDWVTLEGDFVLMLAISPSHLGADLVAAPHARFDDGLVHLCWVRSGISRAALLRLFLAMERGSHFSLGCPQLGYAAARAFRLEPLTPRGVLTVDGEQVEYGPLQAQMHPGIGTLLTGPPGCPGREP
# [3] = molecular target: T1, Sphingosine kinase 2 (Homo sapiens); conditions: at 1 µM
# [4] = molecular target: Casein kinase II subunit alpha (Homo sapiens) (UniProt P68400); conditions: at 0.1 µM
# [5] = molecular target: Casein kinase II subunit alpha (Homo sapiens) (UniProt P68400); conditions: at 1 µM
# [6] = molecular target: T2, Inhibitor of nuclear factor kappa-B kinase subunit alpha (Homo sapiens) (UniProt O15111); conditions: at 0.1 µM
# T2 sequence (whole entry): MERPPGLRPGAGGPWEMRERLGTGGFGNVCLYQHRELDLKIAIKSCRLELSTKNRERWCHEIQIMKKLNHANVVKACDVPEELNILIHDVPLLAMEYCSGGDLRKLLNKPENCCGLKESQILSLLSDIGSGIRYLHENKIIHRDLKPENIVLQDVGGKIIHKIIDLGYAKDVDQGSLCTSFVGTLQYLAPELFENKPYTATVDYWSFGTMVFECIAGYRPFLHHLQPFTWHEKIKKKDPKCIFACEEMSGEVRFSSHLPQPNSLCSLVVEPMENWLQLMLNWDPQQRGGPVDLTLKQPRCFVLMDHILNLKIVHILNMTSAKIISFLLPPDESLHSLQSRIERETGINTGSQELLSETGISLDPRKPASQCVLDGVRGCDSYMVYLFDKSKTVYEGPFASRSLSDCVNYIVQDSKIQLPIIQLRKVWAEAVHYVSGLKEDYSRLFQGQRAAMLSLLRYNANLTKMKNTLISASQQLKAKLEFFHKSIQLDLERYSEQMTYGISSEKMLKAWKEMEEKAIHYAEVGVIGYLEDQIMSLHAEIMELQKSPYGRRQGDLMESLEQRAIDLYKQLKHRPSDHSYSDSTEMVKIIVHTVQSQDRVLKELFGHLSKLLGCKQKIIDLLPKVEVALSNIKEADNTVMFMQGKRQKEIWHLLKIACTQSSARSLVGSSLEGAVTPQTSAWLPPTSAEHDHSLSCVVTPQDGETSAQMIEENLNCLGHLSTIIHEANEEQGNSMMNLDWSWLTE
# [7] = molecular target: T2, Inhibitor of nuclear factor kappa-B kinase subunit alpha (Homo sapiens); conditions: at 1 µM
# [8] = molecular target: T3, Inhibitor of nuclear factor kappa-B kinase subunit beta (Homo sapiens) (UniProt O14920); conditions: at 0.1 µM
# T3 sequence (whole entry): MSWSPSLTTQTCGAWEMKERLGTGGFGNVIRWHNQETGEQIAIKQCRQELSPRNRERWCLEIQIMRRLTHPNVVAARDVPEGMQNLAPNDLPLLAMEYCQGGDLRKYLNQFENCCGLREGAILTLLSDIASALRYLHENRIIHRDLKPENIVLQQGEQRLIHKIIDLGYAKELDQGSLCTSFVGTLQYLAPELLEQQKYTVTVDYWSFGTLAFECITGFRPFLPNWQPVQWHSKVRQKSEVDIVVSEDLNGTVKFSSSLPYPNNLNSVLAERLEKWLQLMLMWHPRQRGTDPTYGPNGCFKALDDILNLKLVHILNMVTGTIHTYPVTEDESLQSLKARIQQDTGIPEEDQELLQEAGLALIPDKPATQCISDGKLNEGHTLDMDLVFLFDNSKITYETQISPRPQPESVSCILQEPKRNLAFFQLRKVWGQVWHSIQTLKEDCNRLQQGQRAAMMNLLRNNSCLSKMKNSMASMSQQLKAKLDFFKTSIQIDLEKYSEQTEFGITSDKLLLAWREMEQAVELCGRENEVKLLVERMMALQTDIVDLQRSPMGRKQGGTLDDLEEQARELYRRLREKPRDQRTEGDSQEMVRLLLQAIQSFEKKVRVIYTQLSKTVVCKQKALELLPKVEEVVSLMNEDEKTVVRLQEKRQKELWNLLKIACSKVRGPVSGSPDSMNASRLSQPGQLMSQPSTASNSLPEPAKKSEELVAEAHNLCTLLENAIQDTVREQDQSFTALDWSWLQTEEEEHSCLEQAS
# [9] = molecular target: T3, Inhibitor of nuclear factor kappa-B kinase subunit beta (Homo sapiens); conditions: at 1 µM
# [10] = molecular target: T4, Inhibitor of nuclear factor kappa-B kinase subunit epsilon (Homo sapiens) (UniProt Q14164); conditions: at 0.1 µM
# T4 sequence (whole entry): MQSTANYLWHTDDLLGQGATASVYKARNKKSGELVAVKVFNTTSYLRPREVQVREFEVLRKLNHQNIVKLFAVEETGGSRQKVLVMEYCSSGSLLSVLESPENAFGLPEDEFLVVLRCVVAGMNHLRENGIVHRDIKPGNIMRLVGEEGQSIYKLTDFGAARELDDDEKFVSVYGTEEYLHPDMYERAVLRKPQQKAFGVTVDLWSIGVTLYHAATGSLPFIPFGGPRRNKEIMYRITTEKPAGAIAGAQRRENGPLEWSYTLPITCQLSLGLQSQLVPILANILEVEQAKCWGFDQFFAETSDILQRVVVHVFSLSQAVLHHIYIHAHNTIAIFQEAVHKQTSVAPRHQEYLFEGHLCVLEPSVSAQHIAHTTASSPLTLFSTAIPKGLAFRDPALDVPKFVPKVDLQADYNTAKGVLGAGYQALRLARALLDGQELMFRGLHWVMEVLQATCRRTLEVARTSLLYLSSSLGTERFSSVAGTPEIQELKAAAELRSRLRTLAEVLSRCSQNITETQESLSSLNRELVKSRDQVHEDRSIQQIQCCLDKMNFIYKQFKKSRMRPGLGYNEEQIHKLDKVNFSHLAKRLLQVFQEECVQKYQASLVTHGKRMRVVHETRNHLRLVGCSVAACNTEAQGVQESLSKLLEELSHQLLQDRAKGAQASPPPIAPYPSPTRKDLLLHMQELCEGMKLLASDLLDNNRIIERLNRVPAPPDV
# [11] = molecular target: T4, Inhibitor of nuclear factor kappa-B kinase subunit epsilon (Homo sapiens); conditions: at 1 µM
# [12] = molecular target: T5, Serine/threonine-protein kinase Nek1 (Homo sapiens) (UniProt Q96PY6); conditions: at 0.1 µM
# T5 sequence (whole entry): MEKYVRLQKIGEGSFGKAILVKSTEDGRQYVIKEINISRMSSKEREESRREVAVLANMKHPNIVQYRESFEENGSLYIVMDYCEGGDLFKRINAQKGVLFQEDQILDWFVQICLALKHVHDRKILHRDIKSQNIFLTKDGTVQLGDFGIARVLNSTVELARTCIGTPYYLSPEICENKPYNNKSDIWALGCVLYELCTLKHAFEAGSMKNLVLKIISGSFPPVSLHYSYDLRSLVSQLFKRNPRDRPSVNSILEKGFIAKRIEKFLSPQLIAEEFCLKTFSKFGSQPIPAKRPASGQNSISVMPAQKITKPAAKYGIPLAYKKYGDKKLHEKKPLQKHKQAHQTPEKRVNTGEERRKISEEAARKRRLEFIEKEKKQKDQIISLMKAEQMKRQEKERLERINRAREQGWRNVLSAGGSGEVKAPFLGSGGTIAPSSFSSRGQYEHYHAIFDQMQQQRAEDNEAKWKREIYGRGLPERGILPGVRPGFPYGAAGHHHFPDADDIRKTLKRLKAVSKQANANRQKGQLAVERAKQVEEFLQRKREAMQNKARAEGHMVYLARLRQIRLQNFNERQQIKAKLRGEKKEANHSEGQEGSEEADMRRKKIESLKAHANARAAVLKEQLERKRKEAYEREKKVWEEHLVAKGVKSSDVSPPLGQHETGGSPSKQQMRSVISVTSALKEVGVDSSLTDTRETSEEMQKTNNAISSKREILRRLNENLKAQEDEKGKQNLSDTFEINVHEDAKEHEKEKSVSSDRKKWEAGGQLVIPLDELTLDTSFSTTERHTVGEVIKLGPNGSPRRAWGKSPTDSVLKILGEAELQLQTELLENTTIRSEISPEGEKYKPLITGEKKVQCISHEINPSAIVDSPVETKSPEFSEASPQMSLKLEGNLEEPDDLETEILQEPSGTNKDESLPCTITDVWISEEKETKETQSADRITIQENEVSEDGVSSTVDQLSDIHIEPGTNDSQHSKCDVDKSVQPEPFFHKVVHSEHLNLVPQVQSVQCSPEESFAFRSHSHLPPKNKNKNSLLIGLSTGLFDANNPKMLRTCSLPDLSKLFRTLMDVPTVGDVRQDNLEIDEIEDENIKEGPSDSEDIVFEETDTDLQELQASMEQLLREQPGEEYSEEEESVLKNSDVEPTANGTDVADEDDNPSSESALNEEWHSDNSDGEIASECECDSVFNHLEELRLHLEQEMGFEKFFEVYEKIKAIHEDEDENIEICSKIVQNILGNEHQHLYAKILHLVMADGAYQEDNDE
# [13] = molecular target: T5, Serine/threonine-protein kinase Nek1 (Homo sapiens); conditions: at 1 µM
# [14] = molecular target: T6, Serine/threonine-protein kinase Nek2 (Homo sapiens) (UniProt P51955); conditions: at 0.1 µM
# T6 sequence (whole entry): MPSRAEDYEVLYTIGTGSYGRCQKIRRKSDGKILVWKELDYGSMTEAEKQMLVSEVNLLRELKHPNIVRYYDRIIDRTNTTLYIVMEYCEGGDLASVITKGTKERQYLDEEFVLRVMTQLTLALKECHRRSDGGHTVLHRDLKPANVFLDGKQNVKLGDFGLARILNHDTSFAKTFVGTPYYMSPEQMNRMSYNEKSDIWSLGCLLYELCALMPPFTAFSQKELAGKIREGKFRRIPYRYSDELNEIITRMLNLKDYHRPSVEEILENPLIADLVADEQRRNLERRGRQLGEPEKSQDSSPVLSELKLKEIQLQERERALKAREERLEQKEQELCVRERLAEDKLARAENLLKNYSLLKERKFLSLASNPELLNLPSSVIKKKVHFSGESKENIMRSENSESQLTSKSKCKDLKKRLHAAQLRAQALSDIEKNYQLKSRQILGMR
# [15] = molecular target: T6, Serine/threonine-protein kinase Nek2 (Homo sapiens); conditions: at 1 µM
# [16] = molecular target: Serine/threonine-protein kinase Nek6 (Homo sapiens) (UniProt Q9HC98); conditions: at 0.1 µM
# [17] = molecular target: Serine/threonine-protein kinase Nek6 (Homo sapiens) (UniProt Q9HC98); conditions: at 1 µM
# [18] = molecular target: Serine/threonine-protein kinase Nek7 (Homo sapiens) (UniProt Q8TDX7); conditions: at 0.1 µM
# [19] = molecular target: Serine/threonine-protein kinase Nek7 (Homo sapiens) (UniProt Q8TDX7); conditions: at 1 µM
# [20] = molecular target: T7, Serine/threonine-protein kinase Nek9 (Homo sapiens) (UniProt Q8TD19); conditions: at 0.1 µM;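 also: reported value is the mean percent inhibition of NEK9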
# T7 sequence (whole entry): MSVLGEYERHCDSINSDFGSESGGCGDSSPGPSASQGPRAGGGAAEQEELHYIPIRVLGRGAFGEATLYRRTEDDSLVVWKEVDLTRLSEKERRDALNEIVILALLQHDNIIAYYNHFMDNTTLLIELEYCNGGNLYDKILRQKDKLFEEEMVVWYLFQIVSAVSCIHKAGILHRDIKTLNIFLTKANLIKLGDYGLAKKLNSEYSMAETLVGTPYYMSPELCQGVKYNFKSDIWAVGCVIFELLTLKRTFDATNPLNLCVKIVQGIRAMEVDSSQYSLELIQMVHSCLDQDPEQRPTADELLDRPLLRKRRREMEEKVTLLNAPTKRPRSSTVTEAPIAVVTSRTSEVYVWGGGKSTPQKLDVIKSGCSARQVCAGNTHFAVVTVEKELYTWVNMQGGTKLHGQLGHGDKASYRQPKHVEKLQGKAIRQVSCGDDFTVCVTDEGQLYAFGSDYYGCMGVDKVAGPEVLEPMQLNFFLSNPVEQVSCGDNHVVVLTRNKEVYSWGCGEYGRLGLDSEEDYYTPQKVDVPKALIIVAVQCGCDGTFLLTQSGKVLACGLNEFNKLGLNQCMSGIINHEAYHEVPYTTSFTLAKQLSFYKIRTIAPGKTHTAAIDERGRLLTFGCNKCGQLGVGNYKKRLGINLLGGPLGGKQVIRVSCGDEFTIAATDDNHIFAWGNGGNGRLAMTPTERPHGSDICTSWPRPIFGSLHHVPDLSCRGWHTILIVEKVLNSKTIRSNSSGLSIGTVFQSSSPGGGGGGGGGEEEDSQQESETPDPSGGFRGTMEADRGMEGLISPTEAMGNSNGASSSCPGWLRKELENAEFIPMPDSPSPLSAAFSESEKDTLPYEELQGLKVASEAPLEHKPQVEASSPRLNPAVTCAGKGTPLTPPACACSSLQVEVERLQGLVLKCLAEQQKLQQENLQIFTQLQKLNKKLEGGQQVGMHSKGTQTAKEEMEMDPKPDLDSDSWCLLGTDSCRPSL
# Chain of Casein kinase II subunit alpha (Homo sapiens) (P68400 whole entry, looked up): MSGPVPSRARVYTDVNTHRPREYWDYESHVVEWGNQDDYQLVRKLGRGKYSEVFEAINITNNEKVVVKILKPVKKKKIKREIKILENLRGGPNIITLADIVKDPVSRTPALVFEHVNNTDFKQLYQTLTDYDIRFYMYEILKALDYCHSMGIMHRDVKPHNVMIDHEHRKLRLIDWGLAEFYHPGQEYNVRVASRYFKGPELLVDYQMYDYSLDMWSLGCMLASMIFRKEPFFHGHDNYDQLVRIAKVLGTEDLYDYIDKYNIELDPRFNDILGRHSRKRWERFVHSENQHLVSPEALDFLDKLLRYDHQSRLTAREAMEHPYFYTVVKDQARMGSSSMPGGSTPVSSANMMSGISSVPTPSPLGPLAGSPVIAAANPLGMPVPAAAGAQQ
# Chain of Serine/threonine-protein kinase Nek7 (Homo sapiens) (Q8TDX7 whole entry, looked up): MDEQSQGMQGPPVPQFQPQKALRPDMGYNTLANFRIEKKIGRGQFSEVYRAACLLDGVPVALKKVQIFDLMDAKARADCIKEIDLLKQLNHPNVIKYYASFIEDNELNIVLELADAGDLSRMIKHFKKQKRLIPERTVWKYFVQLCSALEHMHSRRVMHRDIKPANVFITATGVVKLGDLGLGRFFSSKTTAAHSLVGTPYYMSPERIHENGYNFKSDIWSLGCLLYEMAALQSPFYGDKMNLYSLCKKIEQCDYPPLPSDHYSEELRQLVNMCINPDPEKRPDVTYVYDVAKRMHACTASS
# Chain of Serine/threonine-protein kinase Nek6 (Homo sapiens) (Q9HC98 whole entry): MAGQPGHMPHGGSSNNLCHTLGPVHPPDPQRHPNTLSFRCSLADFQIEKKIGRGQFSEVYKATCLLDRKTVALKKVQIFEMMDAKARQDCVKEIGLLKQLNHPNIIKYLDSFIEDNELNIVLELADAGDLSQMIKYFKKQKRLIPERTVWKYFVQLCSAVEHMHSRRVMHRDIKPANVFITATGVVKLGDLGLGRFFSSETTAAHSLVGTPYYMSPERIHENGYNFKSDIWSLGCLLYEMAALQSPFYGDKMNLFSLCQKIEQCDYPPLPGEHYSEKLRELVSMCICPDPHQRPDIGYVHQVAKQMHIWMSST
# Chain of Sphingosine kinase 1 (Homo sapiens) (Q9NYA1 whole entry): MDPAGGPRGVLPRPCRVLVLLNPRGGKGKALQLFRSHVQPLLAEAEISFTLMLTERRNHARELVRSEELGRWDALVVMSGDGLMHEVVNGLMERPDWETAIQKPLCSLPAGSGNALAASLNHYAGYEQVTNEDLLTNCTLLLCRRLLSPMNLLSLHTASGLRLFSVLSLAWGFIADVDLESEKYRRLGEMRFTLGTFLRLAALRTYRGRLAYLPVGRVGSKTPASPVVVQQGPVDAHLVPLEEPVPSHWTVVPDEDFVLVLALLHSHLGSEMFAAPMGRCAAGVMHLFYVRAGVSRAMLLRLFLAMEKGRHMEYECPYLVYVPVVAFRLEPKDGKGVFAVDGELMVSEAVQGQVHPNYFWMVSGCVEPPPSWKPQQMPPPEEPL
Structure (SMILES),inhibition [1],inhibition [2],inhibition [3],inhibition [4],inhibition [5],inhibition [6],inhibition [7],inhibition [8],inhibition [9],inhibition [10],inhibition [11],inhibition [12],inhibition [13],inhibition [14],inhibition [15],inhibition [16],inhibition [17],inhibition [18],inhibition [19],inhibition [20]
O=C(Nc1n[nH]c2nc(-c3ccco3)ccc12)C1CC1,-1.96%,0.87%,-0.13%,0.99%,-0.44%,4.36%,-0.84%,-0.41%,-0.38%,-0.37%,-0.75%,1.33%,1.36%,-0.12%,1.78%,1.86%,-0.99%,2.23%,2.61%,6.28%
NS(=O)(=O)c1ccc(Nc2cc(-c3ccc(O)c(F)c3)n[nH]2)cc1,-3.17%,0%,0.11%,5.31%,29.6%,-1.61%,3.48%,-0.76%,0.06%,-4.53%,-0.51%,-0.93%,-1.21%,-3.94%,-3.05%,-4.94%,-2.21%,-0.59%,-3.23%,5.12%
